# Compounds with a hit are over-represented: about 20% of the library has one in this group of screens.
# HCMV inh: human cytomegalovirus inhibition. HFF cells, HCMV-luciferase reporter, 72 h; stronger effect = lower value. activity change, negative = inhibition, % at 57.5 µM. hit rate 4.5% among 410,000. AID 1259415; in the data active = activity change below about -60%; inconclusive = no clear call, values can overlap the other calls; inactive = above about -39%
#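 Human foreskin fibroblasts infected with luciferase-reporter HCMV at MOI 1 PFU/cell, compounds at two doses. Luciferase measured 72 h post infection; normalized to buffer-only basal and Salinomycin (10uM) controls.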
# Pf growth 96h: P. falciparum growth inhibition at 96 hours. P. falciparum luciferase reporter growth, 96 h. Potency, µM (titrated, usually from 28.7 µM), usual class: inhibitors. hit rate 6.9% among 320,000. AID 504834
#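 Plates of compound plus infected erythrocytes (2% hematocrit, 0.05% parasitemia final) incubate 96 hours, 37 C, 5% CO2. Detection reagent added; reduced luminescence from the parasites' luciferase reporter flags inhibition.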
# Shiga toxin inh: inhibitors of Shiga toxin in Vero cells; Vero cells, Shiga toxin protein synthesis inhibition reporter; inhibition, % at 38.7 µM; hit rate 9.2% among 290,000; AID 2315; in the data active = inhibition mostly above about 28%, no sharp cut-off; inactive = mostly below about 43%
# Pf growth 48h: P. falciparum growth inhibition at 48 hours (one generation); AID 504832; Potency, µM (doses to about 28.7 µM), most hits filed as inhibitors; P. falciparum luciferase growth in erythrocytes, 48 h; hit rate 5.9% among 310,000
#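 Luciferase-expressing P. falciparum in infected erythrocytes (2% hematocrit, 0.1% parasitemia final) in RPMI 1640/0.5% Albumax were exposed to compound for 48 hours at 37 C, 5% CO2; growth read as luminescence.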
# CHX counter: counter-screen for Shiga toxin inhibitors: cycloheximide protein synthesis inhibition | cell reporter, cycloheximide protein synthesis inhibition counterscreen | max response, % | hit rate 12% among 300,000; in the data active = max response mostly above about 13%, no sharp cut-off; inactive = mostly below about 14%; note: read at 38.3 µM for the half of the compounds with a filed dose
# Hits are given with their value; 0 = inactive; ? = inconclusive; - = no result given; [ ] = dose if it differs, or a comment. Unless noted, calls come from the whole dose curve; as a rule, active = well fitted inhibition curve with a large enough effect; inconclusive = small, poorly fitted or top-dose-only effect, or another doubt; inactive = no such curve, though single readings can be large or run the other way.
SMILES,HCMV inh,Pf growth 96h,Shiga toxin inh,Pf growth 48h,CHX counter
Cn1c(=O)c2c(nc(SCC(=O)N3CCc4ccccc43)n2Cc2ccccc2)n(C)c1=O,-,0,0,0,0
Cc1ccc(/C=C/C(=O)N2CCCC(C(N)=O)C2)o1 (stereo not drawn),0,0,0,?,0
COc1ccc(-c2nc(N)n(C(=O)c3ccco3)n2)cc1,0,0,0,0,0
CCc1ccc(/C=N/NC(=O)c2cc(-c3ccccc3OC)nc3ccccc23)s1,0,2.62µM,0,-,0
Cc1ccc(NC2CCCN(C(=O)C3CCCC3)C2)cc1C (stereo not drawn),0,13µM,0,0,0
COc1ccccc1C1CC(c2ccco2)=NN1c1ccccc1 (stereo not drawn),0,0,0,?,0
CC(NC(=O)Cn1cc([N+](=O)[O-])cn1)c1ccc(C(C)(C)C)cc1 (stereo not drawn),0,-,-,-,-
O=C(NNC(=O)C12CC3CC(CC(C3)C1)C2)c1csc(N2CCOCC2)n1,0,13.1µM,-,?,-
COc1cc(NC(=O)COC(=O)CC2CC3CCC2C3)cc(OC)c1 (stereo not drawn),0,-,-,-,-
CC(C)CN1CCNC(=O)C1CC(=O)NCCc1ccc(C(F)(F)F)cc1 (stereo not drawn),-101,0,0,0,0
Cc1csc(NC(=O)c2ccc3c(=O)n4c(nc3c2)CCCCC4)n1,0,0,63,0,27
O=C(Nc1ccc(Cl)cn1)c1ccc2ccccc2n1,0,?,0,0,0
Cc1cc(C)c(S(=O)(=O)NCCc2csc3nc(-c4ccc(Cl)cc4)nn23)c(C)c1,-66,-,-,-,-
Cc1ccc(C)c(NC(=O)Cn2cc(S(=O)(=O)NC(C)C)c(S(=O)(=O)NC(C)C)c2)c1,0,-,-,-,-
CCNC(=O)c1cc2c(c(-c3cccc(-c4ccccc4F)c3)n1)[C@@H](CCO)N(C(=O)CC)C2,0,-,-,-,-
CC1CN(C(=O)c2cc3c(=O)n4ccccc4nc3n2C)CC(C)O1 (stereo not drawn),0,?,0,0,0
COc1ccc(OCc2cc(C(=O)N3CCCC(CO)C3)no2)c2ccccc12 (stereo not drawn),0,0,84,0,44
O=C(CSC1=NCCS1)Nc1ccnc2ccccc12,-73,0,0,0,0
CN(C)C(C)(C)C#CCCCCC#CC(C)(C)N(C)C,0,?,0,?,0
Cn1c(=O)c2c(nc(NCC3CCCC(CN)C3)n2Cc2ccc(Cl)cc2Cl)n(C)c1=O (stereo not drawn),-99.2,2.94µM,0,2.94µM,0
Cc1cccc(NC(=S)N2CCCCC2)c1,0,0,0,0,0
CC1CCN(S(=O)(=O)c2ccc3c(c2)N(CC(=O)NC(C)C)C(=O)CO3)CC1,0,-,-,-,-
CCC(Sc1nnc(C)n2c1cc1sccc12)C(=O)Nc1ccccc1F (stereo not drawn),-64,-,-,-,-
Clc1ccc(CSc2nnc(NC3=NCCCCC3)s2)cc1,-67,0,0,-,0
Cc1ccc(-n2c(SCC(=O)N3CCOCC3)nnc2-c2cccnc2)cc1C,0,?,0,0,0
SMILES,HCMV inh,Pf growth 96h,Shiga toxin inh,Pf growth 48h,CHX counter
CCOc1ccc(OCc2cccc(C(=O)N3CCOCC3)c2)cc1,0,0,127.3,0,100.6
COc1ccc2cc(CCOC3CCCCO3)ncc2c1 (stereo not drawn),0,0,-,0,-
N#C/C(=C\c1ccccc1)C(=O)OCC(=O)N1CCCC1,0,0,0,9.3µM,0
CCN1C(=O)/C(=C2/C=Cc3cc(C)ccc3N2CC)N(C)C1=S,0,8.3µM,0,?,0
Cc1cccc2c(C(=O)N3CCCCC3)cc(-c3ccccc3)nc12,0,0,0,9.3µM,0
c1cnc(-c2noc(CN3CCN(C4CCCC4)CC3)n2)cn1,0,0,0,0,0
Cc1ccc(C)c(CN2C(=O)C3CCCN3c3ccc(S(=O)(=O)N4CCOCC4)cc32)c1 (stereo not drawn),-,?,0,1µM,0
COc1ccc(CNC(=O)C(C)n2c(=O)cc(C)c3c(C)nn(-c4ccccc4)c32)cc1 (stereo not drawn),0,-,-,-,-
CCOC(=O)Nc1ccc(C)cc1Br,0,0,0,0,0
COc1ccccc1C(CNC(=O)c1cccc(S(=O)(=O)Nc2ccc(C)cc2)c1)N(C)C (stereo not drawn),-76,?,0,?,0
O=C1NC(Cc2ccccc2)c2nc3ccc(Cl)cc3c(=O)n2-c2ncccc21 (stereo not drawn),0,-,-,-,-
COc1ccc(NCc2cc3cc4c(cc3n(CC(=O)Nc3ccc(F)cc3F)c2=O)OCO4)cc1,0,-,-,-,-
COc1ccc(NC(=O)Cn2c(=O)n(Cc3ccco3)c(=O)c3sc4ccccc4c32)cc1OC,0,-,-,-,-
O=C(Nc1nccs1)c1ccc(-c2ccccc2[N+](=O)[O-])o1,0,0,106,0,54
c1ccc(Cn2nnnc2C(c2cccnc2)N2CCN(c3ccccc3)CC2)cc1 (stereo not drawn),0,-,0,13µM,0
COc1ccccc1CNc1ccc(-c2nc(-c3ccco3)no2)cc1[N+](=O)[O-],0,-,-,-,-
Cc1ccc(C(=O)NNC(=O)Cc2ccccc2)cc1,0,0,0,-,28.1
CCNC(=O)N1CCN(CCCC(c2ccc(F)cc2)c2ccc(F)cc2)CC1,-78.8,1.65µM,-,1.47µM,-
O=C(Nc1ccccc1N1CCN(C(=O)c2ccc(Cl)cc2)CC1)c1cc(Br)ccc1Cl,0,4.7µM,0,6.6µM,0
O=C(Nc1cccc(-c2nnc(-c3ccco3)o2)c1)C(c1ccccc1)c1ccccc1,0,5.2µM,0,-,0
CCN(C(=O)COC(=O)CCC(=O)c1cccs1)c1ccccc1,0,-,-,-,-
COc1ccccc1N1CCN(C(=O)Cc2ccc(Cl)cc2)CC1,0,0,0,0,17
COc1ccccc1N1CCc2c(C)nc3c(OC)cccc3c21,-,?,0,13.1µM,0
CCOc1ccc(/C=C2\SC(=S)N(CC(=O)NCCCN3CCOCC3)C2=O)cc1,0,0,46.8,0,21.5
CC(C)N1C(=O)CC[C@@H](S(=O)(=O)c2ccccc2)[C@@H]1c1ccccc1,0,-,-,-,-
SMILES,HCMV inh,Pf growth 96h,Shiga toxin inh,Pf growth 48h,CHX counter
Cc1ccc2nc(-c3sc4nc(C)cc(C)c4c3N)[nH]c2c1,0,0,43,0,26
COC(=O)c1c(NC(=O)CCCOc2ccccc2C)sc2c1CCC2,0,-,-,-,-
O=c1c2c(-c3cccs3)csc2ncn1-c1ccccc1,0,11.7µM,0,0,0
COc1cccc(-c2cc3nc(-c4ccccc4)cc(N4CCN(C(=O)c5ccoc5)CC4)n3n2)c1,-104,-,-,-,-
CCCCc1cc(=O)oc2cc(C)cc(OCC(=O)Nc3ccccn3)c12,0,?,61,4.1µM,21
CC(=O)c1sc2nc(=O)c(C)nn2c1C,0,3.7µM,0,0,0
O=C(NC1CC(=O)N(c2ccc(Cl)cc2)C1)c1cc2ccccc2o1 (stereo not drawn),0,-,-,-,-
O=C(NC1CCCCC1)c1ccc([N+](=O)[O-])cc1,0,-,-,-,-
O=C(CSc1nc(-c2ccc(F)cc2)cc(C(F)(F)F)n1)NCc1ccco1,0,2.1µM,0,0,0
COc1cc(/C=C/C(=O)O)cc(OC)c1OC,0,0,0,0,0
CC1(C(=O)NCc2cccc(C(F)(F)F)c2)CCN1CCc1ccccc1 (stereo not drawn),0,-,-,-,-
COc1ccc(S[C@]2(c3nc(C)no3)CC(=O)N(c3ccccc3)[C@@H]2c2ccc(OC)cc2)cc1,0,-,-,-,-

# Screens: PubChem, National Center for Advancing Translational Sciences (NCATS)
